Screening results as filed in PubChem.
Compounds with a hit are over-represented: about 7.3% of the library has one in this group of screens.
p53 reactivator = restores transcriptional activity of mutant p53 | Potency, µM (titrated, usually from 92.2 µM), without a hit: at the top dose activity change, positive = activation, most hits filed as activators | H1299 p53-A138V BP100-luciferase reporter, luminescence, 24 h | 0.063% of 320,000 active | AID 504706; note: % of control where 0% means no effect; nearly all actives have a fitted effect of over 45% in size
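p53-null H1299 cells stably carrying temperature-sensitive p53-A138V and a BP100-luciferase reporter were pinned with compounds (4-point, 1:5 series) and held 24 hrs at 37 deg C. Luminescence was read 10 min after detection reagent.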
ELG1 genotox = inducers of genotoxicity in HEK293T ELG1-luciferase cells. HEK293T ELG1-luciferase reporter, luminescence, 16 h. Potency, µM (doses to about 46 µM), for inactives: at the highest dose activity change, positive = activation, usual class: activators. 1.3% of 330,000 active. AID 504466; note: % of control where 0% means no effect; nearly all actives have a fitted effect of over 60% in size
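Genotoxicity was scored as increased ELG1-luciferase reporter signal, measured by ONE-Glo luminescence (30 min, room temperature). Compound or vehicle exposure of the HEK293T reporter cells lasted 16 hr at 37°C.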
FLuc counter = counter-screen for miR-21 project: firefly luciferase inhibitors or activators | purified FLuc, Km substrates, luminescence inhibition | AID 588342 | Potency, µM (titrated, usually from 57.5 µM), for the others: at the top dose activity change, negative = inhibition, usual class: inhibitors | 6.9% of 360,000 active;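 note: plate controls were vehicle for no effect and reference inhibitor for full effect; nearly all actives have a fitted effect of over 55% in size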
Target sequence (P08659 whole entry, looked up): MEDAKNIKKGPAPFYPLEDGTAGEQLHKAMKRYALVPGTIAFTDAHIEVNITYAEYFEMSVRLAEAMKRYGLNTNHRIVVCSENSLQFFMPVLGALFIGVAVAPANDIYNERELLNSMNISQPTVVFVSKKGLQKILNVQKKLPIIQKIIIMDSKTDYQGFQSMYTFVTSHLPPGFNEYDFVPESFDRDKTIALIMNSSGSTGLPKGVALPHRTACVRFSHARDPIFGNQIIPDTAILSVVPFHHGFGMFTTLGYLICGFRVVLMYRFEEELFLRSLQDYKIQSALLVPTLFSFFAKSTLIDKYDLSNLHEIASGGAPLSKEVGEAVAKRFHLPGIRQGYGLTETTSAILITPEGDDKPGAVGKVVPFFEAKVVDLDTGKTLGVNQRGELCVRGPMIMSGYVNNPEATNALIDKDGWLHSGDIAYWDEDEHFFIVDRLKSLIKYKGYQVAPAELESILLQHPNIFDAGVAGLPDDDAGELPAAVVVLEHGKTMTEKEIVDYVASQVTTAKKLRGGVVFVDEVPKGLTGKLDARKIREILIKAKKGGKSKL
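Purified P. pyralis luciferase (10nM final) with 10uM D-luciferin and 10uM ATP (Km levels) in 50mM Tris acetate pH 7.5, 10mM Mg acetate, 0.01% Tween-20, 0.05% BSA; qHTS 6-point titration, ~60 µM downward; luminescence read.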
SMN2 splice up = increases expression of the SMN2 splice variant; HEK293 SMN2-luciferase splicing reporter, luminescence, 30-36 h; Potency, µM (top dose mostly 46.1 µM), for inactives: top-dose activity change, positive = activation, actives largely listed as activators; 2.8% of 210,000 active; AID 1458; note: % of control where 0% means no effect; nearly all actives have a fitted effect of over 55% in size
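HEK293 cells carry an SMN2 […]–luciferase reporter in which exon 7 inclusion puts luciferase in frame. Cells were plated 10-12 h before compound addition, then incubated 30-36 h at 37C. ONE-Glo luminescence was read; sodium butyrate at 4.5 mM final served as control.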
NPC1 prom act = NPC1 promoter activation; AID 485313; 2.4% of 320,000 active; Huh7 NPC1 promoter luciferase reporter, 24 h; Potency, µM (highest dose often 9.22 µM), for the others: top-dose activation, usual class: activators; note: % of control where 0% means no effect; nearly all actives have a fitted effect of over 60% in size
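Luciferase expression driven by the NPC1 promoter was measured in stably transfected Huh7 cells after a 24 h compound incubation, using a luciferase reagent and a luminescence read.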
Rab9 prom act = activates the Rab9 promoter; Potency, µM (doses to about 9.22 µM), for the others: at the top dose activation, negative = inhibition, actives largely listed as activators; Huh7 Rab9 promoter-luciferase reporter, luminescence, 24 h; 2.8% of 320,000 active; AID 485297; note: % of control where 0% means no effect; nearly all actives have a fitted effect of over 60% in size
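Huh7 reporter line, Rab9 promoter upstream of luciferase. Compound exposure 24 h at 37 °C in reduced-serum medium with 10% FBS. Read-out: luminescence.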
* hit, by the source's call; ? = inconclusive; nt = no result given; [ ] = remark or other dose. Calls come from the whole dose curve; as a rule, active = well fitted curve in the direction sought with a large enough effect; inconclusive = small, poorly fitted or top-dose-only effect, or another doubt; inactive = no such curve, though single readings can be large; an effect the other way counts as inactive or inconclusive. Potency is the fitted concentration of half-maximal effect.

SMILES	p53 reactivator	ELG1 genotox	FLuc counter	SMN2 splice up	NPC1 prom act	Rab9 prom act
CCCCNS(=O)(=O)c1ccc2nc(-c3cccnc3)cc(C(=O)NCCCOC(C)C)c2c1	nt	nt	1.4%	nt	nt	nt
CC1CCCCN1Cc1c(O)ccc2c(=O)c(-c3nc4ccccc4s3)c(N)oc12 (stereo unspecified)	-4.0%	1.6%	12µM*	13.9%	2.1%	-7.5%
O=[N+]([O-])c1ccc(/C=C/c2ccc3cccc(O)c3n2)cc1	?	?	2.39µM*	nt	?	?
CCN1C(=O)c2cccc3c(S(=O)(=O)Nc4ncccc4C)ccc1c23	12.3%	11.1%	3.0%	?	-0.9%	0.7%
CCOc1ccc(-c2cc(NC(=O)c3cccc(Cl)c3)c(C(=O)OC)s2)cc1	nt	nt	-0.5%	13.5%	nt	nt
COc1ccccc1NC(=O)CSc1nnc(-c2cccc(Cl)c2)o1	nt	nt	-13.2%	nt	nt	nt
Cc1cc(C)cc(-c2cc3c(c(-c4c(O)c(-c5cc(C)cc(C)c5)cc5c4CCCC5)c2O)CCCC3)c1	nt	nt	nt	1.0%	nt	nt
O=c1/c(=C\c2cc([N+](=O)[O-])cc([N+](=O)[O-])c2O)sc2nc3ccccc3n12	-0.9%	5.7%	9.53µM*	-2.9%	-3.0%	11.4%
O=C(O)c1cccc(-c2ccc(/C=N/NC(=O)C3COc4ccccc4O3)o2)c1 (stereo unspecified)	4.2%	8.6%	23.9µM*	-0.7%	0.9%	-2.3%
Nn1cc(Br)c(=O)[nH]c1=O	nt	nt	nt	10.0%	nt	nt
Cc1ccc(OCc2nc(-c3ccccn3)no2)c(Br)c1	-2.2%	0.326µM*	0.213µM*	-61.5%	0.1µM*	0.282µM*
COc1cccc(NC(=O)c2ccc3c(c2)CCCC3)c1	?	2.59µM*	1.2µM*	nt	1.41µM*	1.41µM*
CCn1c(=O)sc2cc(NS(=O)(=O)c3ccc(F)c(C)c3)ccc21	nt	nt	-14.6%	-40.8%	nt	nt
Cc1ccc(C)c(N2CCN(C(=O)c3ccc(-c4nc(COc5ccccc5)c(C)o4)cc3)CC2)c1	nt	nt	-6.2%	nt	nt	nt
COc1cccc(/C=N/NC(=O)c2ccc3nc[nH]c3c2)c1	4.4%	1.1%	15.1µM*	nt	3.8%	1.9%
COc1ccc(OCC(=O)Nc2ccc(NC(=O)c3ccco3)cc2)cc1	10.6%	?	0.0%	28.2µM*	13.7%	23.9%
O=C(Nc1nc(-c2ccco2)c(-c2ccco2)s1)C1CCC1	1.8%	4.2%	19µM*	12.5%	-0.3%	-6.3%
COc1ccc(C(=O)Nc2ccc3nc(N4CCN(C)CC4)cc(C)c3c2)c(OC)c1	-6.8%	7.3%	16.9µM*	nt	0.1%	-0.3%
CCOc1ccc2nc(NC(=O)CS(=O)(=O)c3ccc(C)cc3)sc2c1	10.2%	12.6%	21.3µM*	9.0%	6.0%	0.6%
Cc1ccc(NC(=O)c2cccc(NC3=NC4CS(=O)(=O)CC4S3)c2)cc1C (stereo unspecified)	nt	4.4%	13.5µM*	nt	1.3%	-4.1%
COc1ccc(N/C=C\C(=O)c2ccc(C)cc2)cc1OC	-1.1%	?	5.36µM*	19.4%	?	3.55µM*
COc1ccc(OCc2cc(C(=O)N3CCCC(OC)C3)no2)c2ccccc12 (stereo unspecified)	6.1%	?	26.9µM*	nt	?	?
O=C(COC(=O)c1ccc([N+](=O)[O-])cc1)NC12CC3CC(CC(C3)C1)C2	-1.6%	0.5%	nt	nt	nt	nt
CCCc1c(O)nc(SC2CC(=O)N(c3ccc(OC)cc3)C2=O)[nH]c1=O (stereo unspecified)	0.0%	-0.2%	6.8%	nt	2.7%	-0.9%
NC(=O)c1ccccc1NC(=O)COc1ccc2c(c1)OCO2	?	?	4.78µM*	nt	2.51µM*	3.55µM*
COC(=O)c1ccc(N=NN2CCCCC2)cc1	14.0%	8.2µM*	8.49µM*	14.1µM*	2.82µM*	2.24µM*
COc1ccc(C)cc1S(=O)(=O)Nc1cccc(-c2ccc(N3CCCCCC3)nn2)c1	5.0%	1.8%	9.53µM*	nt	-0.3%	3.1%
O=C(CNc1cccc(S(=O)(=O)N2CCCC2)c1)Nc1cccc(F)c1	-9.3%	-6.5%	-9.4%	nt	5.4%	-11.7%
